Sampled rows, rich in hits. Any-hit rate of the full collection: about 2.4%.
M1 ag = human M1 muscarinic receptor agonism; P11229; CHO-K1 hM1, Fluo-8 calcium fluorescence, agonist mode; 0% DMSO, 100% acetylcholine EC100; actives 0.33% (n = 360,000); activation, % at 3 µM;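 active means activation above the run's mean compound activation plus 3 SD, cut at about 16% in these data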;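 further: peak over basal fluorescence ratio within a 140 s kinetic read after compound addition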
Target sequence (P11229 whole entry, looked up): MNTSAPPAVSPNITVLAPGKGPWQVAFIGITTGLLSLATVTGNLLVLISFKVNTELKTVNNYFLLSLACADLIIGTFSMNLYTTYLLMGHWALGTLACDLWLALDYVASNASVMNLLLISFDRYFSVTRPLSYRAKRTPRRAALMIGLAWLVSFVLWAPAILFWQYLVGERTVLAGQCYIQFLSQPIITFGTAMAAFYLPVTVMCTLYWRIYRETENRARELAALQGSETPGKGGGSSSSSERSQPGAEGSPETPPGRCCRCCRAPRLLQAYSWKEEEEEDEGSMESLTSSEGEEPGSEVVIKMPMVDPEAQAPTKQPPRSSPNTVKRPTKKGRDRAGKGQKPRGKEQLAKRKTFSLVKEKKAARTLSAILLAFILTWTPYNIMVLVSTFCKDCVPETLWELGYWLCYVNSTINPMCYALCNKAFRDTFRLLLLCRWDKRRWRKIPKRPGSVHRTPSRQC
CHRM1 antagonist = antagonists of human M1 muscarinic receptor. P11229. CHO-K1 hM1, Fluo-8 calcium fluorescence, ACh EC80 antagonist. inhibition, % at 3 µM. actives 1.3% (n = 360,000). AID 588852;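 active means percent inhibition above its own plate's cutoff, namely the mean of that plate's compound wells plus 3 SD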;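 further: peak over basal fluorescence ratio during 140 s after agonist addition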
CHO-K1 Ca ag = counter-screen for M1 agonists: effect in parental CHO-K1 cells; activation, % at 3 µM; Fluo-8 calcium fluorescence; scaled to maximal ATP response, vehicle zero; AID 602248; actives 0.48% (n = 360,000); in the data active means activation above about 15%;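 further: untransfected CHO-K1 host cells lacking M1 receptor as counterscreen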
CHO-K1 Ca PAM = M1 PAM counterscreen hit in parental CHO-K1 cells | ATP EC20, Fluo-8 calcium fluorescence; 0% at ATP EC20, 100% at ATP max | activation, % at 3 µM | actives 0.02% (n = 360,000) | AID 602247;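 active means activation above the run cutoff, the mean activation of all test compounds plus 3 SD, cut at about 40% in these data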;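 further: peak over basal fluorescence ratio in a 140 s read after ATP addition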
M1 PAM = positive allosteric modulators of human M1 muscarinic receptor. P11229. CHO-K1 hM1, Fluo-8 calcium fluorescence, ACh EC20; 0% = ACh EC20, 100% = maximal ACh. activation, % at 3 µM. actives 0.088% (n = 360,000); in the data active means activation above about 19%, passing the limit was not always enough
CHO-K1 Ca antag = nonselective inhibitor or artifact in parental CHO-K1 cells; ATP-induced calcium, Fluo-8 fluorescence; inhibition, % at 3 µM; actives 0.6% (n = 360,000); AID 602250;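 active means inhibition above a per-plate cutoff, the plate's mean sample inhibition plus 3 SD, cut at about 24% in these data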
A number is an active result; . = inactive.

SMILES | M1 ag | CHRM1 antagonist | CHO-K1 Ca ag | CHO-K1 Ca PAM | M1 PAM | CHO-K1 Ca antag
COc1cccc(NC(=O)Nc2cc(C)ccc2OC)c1 | . | . | . | . | . | .
Cc1ccc2sc(NC(=O)CN3C(=O)CCC3=O)nc2c1C | . | . | . | . | . | 29
O=C(CN1CCCCC1)Nc1ccccc1-c1ccccc1 | . | 100.9 | . | . | . | .
CCOC(=O)c1cc2n(n1)C(C(F)(F)C(F)(F)F)CC(C)N2 (stereo not drawn) | 17.5 | . | . | . | . | .
CCOc1ccc(C(=O)C(C)OC(=O)Cn2c(C)csc2=O)cc1 (stereo not drawn) | . | . | . | . | . | .
Cc1ccccc1N(C(=O)c1csnn1)C(C(=O)NC1CCCC1)c1ccncc1 (stereo not drawn) | . | . | . | . | . | .
CCOC(=O)C1=CCN(S(=O)(=O)c2ccccc2C)C1c1ccc(Cl)c(Cl)c1 (stereo not drawn) | . | . | . | . | . | .
Cc1cccnc1NC(=O)c1ccc(NS(=O)(=O)/C=C/c2ccccc2)cc1 | . | . | . | . | . | .
CCOC(=O)c1cn(Cc2cccc(Cl)c2)c2cc(C)nn2c1=O | . | . | . | . | . | .
NS(=O)(=O)c1ccc(NC(NC(=O)c2cccnc2)C(Cl)(Cl)Cl)cc1 (stereo not drawn) | . | . | . | . | . | .
COc1ccc(CCNC(=O)CN2C(=O)NC3(CCCCC3C)C2=O)cc1 (stereo not drawn) | . | . | . | . | . | .
N#Cc1cc(C(=O)c2cc(F)ccc2O)cn(-c2nccs2)c1=O | 54 | . | 55 | . | . | .
COc1ccccc1CNc1nc(NCc2ccccc2F)c2sccc2n1 | . | 40 | 17 | . | . | 28
Cc1ccc(NC(=O)c2cc3c(CO)cnc(C)c3oc2=Nc2cccc(C(N)=O)c2)cc1 | . | . | . | . | . | .
CNC(=O)Nc1cccc(C(F)(F)F)c1 | . | . | . | . | . | .
COc1ccc(N2CCN(CCNC(=O)Nc3ccc(C)c(Cl)c3)CC2)cc1 | . | . | 18.4 | . | . | .
CCCCN(C(=O)CC1OC(=O)c2ccccc21)c1c(N)n(CCCC)c(=O)[nH]c1=O (stereo not drawn) | . | . | . | . | . | .
CCOC(=O)C1CCCN(c2ncnc3c2cnn3-c2cccc(C)c2)C1 (stereo not drawn) | 44 | . | . | . | . | .
CN1CCCC(OC(=O)c2ccc(Cl)cc2)C1 (stereo not drawn) | . | . | . | . | . | .
CC(=O)C1=C(O)C(=O)N(c2ccc(C)cc2)C1c1ccc([N+](=O)[O-])cc1 (stereo not drawn) | . | . | 16.1 | . | . | .
COc1ccc(NC(=O)N/C=C/c2ccccc2)cc1 | . | . | 15.8 | . | . | .
Cc1csc2ncc(C(=O)NC(C)c3ccccc3)c(=O)n12 (stereo not drawn) | . | . | 16 | . | . | .
O=[N+]([O-])c1ccc(Cl)c(NC(=S)N2CCCC2)c1 | . | . | . | . | . | .
Cn1c(N)c(N2CCCCC2)c(=O)n(CC(=O)Nc2cccc(C#N)c2)c1=O | . | . | . | . | . | .
CC1(C)SC2c3ccccc3C(=O)N2C1C(=O)O (stereo not drawn) | . | . | . | . | . | .
SMILES | M1 ag | CHRM1 antagonist | CHO-K1 Ca ag | CHO-K1 Ca PAM | M1 PAM | CHO-K1 Ca antag
NS(=O)(=O)c1cccc(NC(=O)c2cccc(Oc3ccccc3)c2)c1 | . | . | . | . | . | .
COc1ccc(C(=O)CN2C(=O)NC3(CCCCCC3)C2=O)c(OC)c1 | . | . | . | . | . | .
O=C(O)CN1C(=O)/C(=C/C=C/c2ccccc2)SC1=S | . | . | . | . | . | 31
Cc1cc(NC(=O)c2cnn3c(C(F)(F)F)cc(-c4ccccc4)nc23)no1 | . | 33 | . | . | . | .
CCc1nc2ccc(C(=O)N(C)CCN(C)C)cn2c1N(C)Cc1cc2ccccc2s1 | . | . | . | . | . | .
CSC1=NSC2=NC(=O)/C(=C\c3cccs3)C(=N)N12 | . | . | . | . | . | .
COc1ccc(/C=C/C(=O)c2cc(F)ccc2OC(=O)c2ccccc2)cc1OC | . | . | . | . | . | 24
O=C(CSc1nnnn1C1CC2CCC1C2)Nc1ccnc2ccccc12 (stereo not drawn) | . | 32 | . | . | . | 37
C=CCNC(=S)NNC(=O)c1cccn(Cc2ccc(Cl)cc2)c1=O | . | . | . | . | . | .
CC(Sc1nc(N)cc(=O)[nH]1)C(=O)Nc1ccc(N2CCOCC2)cc1 (stereo not drawn) | . | . | . | . | . | .
CCCNc1c(NS(=O)(=O)c2ccc(Cl)s2)c(=O)oc2ccccc12 | . | . | . | . | . | 29.4
C1CCN(C2CCN(c3nc4nonc4nc3N3CCSCC3)CC2)C1 | . | 26.9 | . | . | . | .
O=C(NN1CCOCC1)c1ccc(F)cc1 | . | . | . | . | . | .
CN(Cc1nccn1C)C(=O)c1ccc(OC2CCN(CCc3ccccc3)CC2)cc1 | . | 47 | . | . | . | .
COc1cccc(CNC(=O)C2CSC3(C)CCC(=O)N23)c1 (stereo not drawn) | . | . | . | . | . | .
Clc1ccc(C(c2ccccc2)N2CCN(c3ccccn3)CC2)cc1 (stereo not drawn) | . | . | . | . | . | .
CC(=O)c1cccc(NC(=O)C2CCCN(S(C)(=O)=O)C2)c1 (stereo not drawn) | . | . | . | . | . | .
O=c1ccnc(SCc2ccccc2Cl)[nH]1 | . | . | . | . | . | 27.8
COc1ccccc1N(C)S(=O)(=O)c1ccc(C(=O)Nc2ccc(C(N)=O)cc2)cc1 | . | . | . | . | . | .
COc1ccc(C2CC(=O)c3cnc(NC(=O)c4ccccc4)nc3C2)c(OC)c1 (stereo not drawn) | . | . | . | . | . | 23.7
O=C(O)c1ccccc1-c1ccc(/C=C/c2cc(C(F)(F)F)[nH]c(=O)n2)o1 | . | . | 26 | . | . | .
COc1ccc([C@H]2CC(=O)C=C(c3ccc(F)cc3OCc3ccccc3)C2)cc1OC | . | 50.5 | . | . | . | .
COc1cc(C(=O)Oc2cccc(Nc3ncnc4ccccc34)c2)cc(OC)c1OC | . | 41 | . | . | . | .
COc1ccc(CCNc2ncnc3c2oc2ccccc23)cc1OC | . | 39.8 | . | . | . | 44.3
COc1cc(F)ccc1-c1csc(C(O)c2ccccc2)n1 (stereo not drawn) | . | . | . | . | . | .
CCC1CCCCN1CCCNC(=O)Cn1ncc2c(C)n(Cc3ccccc3Cl)c(C)c2c1=O (stereo not drawn) | . | 44.4 | . | . | . | .
Cc1ccccc1-n1nnnc1SCC(N)=O | . | . | . | . | . | .
COc1ccc(CC(=O)Nc2ccc(S(=O)(=O)N(C)C3CCN(C)CC3)cc2)cc1 | . | . | . | . | . | .
